High-throughput results deposited in PubChem by several laboratories.
Not all results are given here.
CYP2C19 inh: inhibitors of human CYP2C19; P33261; CYP2C19 Supersomes, luciferin-H EGE luminescence, 30 min; inhibition, % at 5 µM; hit rate 21% among 96,000; AID 778;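 active = CYP2C19 inhibition above a set limit at 5 µM in the primary screen, cut at about 50% in these data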;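 note: plate controls were negative control wells for no effect and 2.5 mM tranylcypromine positive control for full effect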
sEH inh: inhibitors of human soluble epoxide hydrolase; recombinant human sEH enzymatic activity assay; inhibition, % at 2 µM; hit rate 0.34% among 91,000; in the data active = inhibition above about 80%
Target sequence (P34913 whole entry, looked up): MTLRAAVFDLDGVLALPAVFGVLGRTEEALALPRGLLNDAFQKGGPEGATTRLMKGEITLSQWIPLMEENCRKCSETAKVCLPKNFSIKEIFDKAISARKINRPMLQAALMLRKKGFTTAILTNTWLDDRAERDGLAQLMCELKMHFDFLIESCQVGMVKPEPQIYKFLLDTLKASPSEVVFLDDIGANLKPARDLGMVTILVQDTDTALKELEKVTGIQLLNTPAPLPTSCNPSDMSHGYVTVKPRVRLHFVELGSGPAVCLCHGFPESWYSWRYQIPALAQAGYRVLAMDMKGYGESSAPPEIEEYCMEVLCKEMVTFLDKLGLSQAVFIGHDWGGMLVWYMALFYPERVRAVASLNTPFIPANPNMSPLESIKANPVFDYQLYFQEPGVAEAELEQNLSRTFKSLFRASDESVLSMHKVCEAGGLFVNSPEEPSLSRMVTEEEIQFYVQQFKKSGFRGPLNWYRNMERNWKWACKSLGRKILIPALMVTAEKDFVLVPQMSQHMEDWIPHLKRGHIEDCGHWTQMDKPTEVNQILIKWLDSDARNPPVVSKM
CYP2C9 act: activators of human CYP2C9. hit rate 1.4% among 96,000. activation factor at 5 µM. AID 1024. recombinant CYP2C9, luciferin-H conversion, luminescence; active compounds read high; factor 1 = untreated enzyme, 0 = blocked;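 active = activation factor of 2 or more for CYP2C9 at a 5 µM dose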;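 note: 0 = sulfaphenazole-blocked wells and 1 = vehicle-only wells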
CYP2C19 act: increases human CYP2C19 enzyme activity | recombinant CYP2C19, luciferin-H EGE luminescence; active compounds read high; 0 = fully inhibited enzyme, 1 = untreated enzyme | 96,000 tested, under 10 active | AID 1025 | activation factor at 5 µM;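 active = activation factor of at least 2 at 5 µM in the primary screen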;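 note: 0 = wells with 2.5 mM tranylcypromine and 1 = vehicle-only wells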
CYP2C9 inh: inhibitors of human CYP2C9; inhibition, % at 5 µM; P11712; CYP2C9 Supersomes, luciferin-H conversion, luminescence; hit rate 20% among 96,000; AID 777;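 active = blocking of liver enzyme CYP2C9 beyond about 50% at 5 µM, limit read from the data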
sEH activator: activators of human soluble epoxide hydrolase; purified human sEH enzymatic activity, activator screen; P34913; AID 717; activation, % at 2 µM; hit rate 0.04% among 91,000; in the data active = activation above about 37%
* hit, by the source's call.

For c1cnc(SCCCOc2ccc3ccccc3c2)nc1 the results were CYP2C19 inh 10, sEH inh 0, CYP2C9 act 0.8, CYP2C19 act 0.9, CYP2C9 inh 16 and sEH activator 2.
`CCOC(=O)/C(C#N)=C1/SC(CCO)C(=O)N1c1ccccc1` (stereo unspecified) gave sEH inh -5 and sEH activator 5.
`Cc1ccc(-n2nnnc2SCC(=O)N2CCc3ccccc3C2)c(C)c1` gave CYP2C19 inh 1, CYP2C9 act 2*, CYP2C19 act 1 and CYP2C9 inh -100.
N#C/C(=C\c1ccccc1)C(=O)NC(=O)Oc1ccccc1 was read as CYP2C19 inh 4, sEH inh 8, CYP2C9 act 0.2, CYP2C19 act 1, CYP2C9 inh 82* and sEH activator -10.
For O=C(OCCOCCN=C1NS(=O)(=O)c2ccccc21)C1CC(=O)N(c2ccccc2)C1 (stereo unspecified) the results were CYP2C19 inh 10, sEH inh -7, CYP2C9 act 0.7, CYP2C19 act 0.9, CYP2C9 inh 26 and sEH activator 9.
`O=C(OC(C(=O)O)C(OC(=O)c1ccccc1)C(=O)NCc1ccccc1)c1ccccc1` (stereo unspecified) gave CYP2C19 inh -9, sEH inh -14, CYP2C9 act 1.1, CYP2C19 act 1.1, CYP2C9 inh -14 and sEH activator 12.
For Cc1cc(-c2c(C)n([O-])c(C)c(C)[n+]2=O)ccc1F the results were CYP2C19 inh 24, CYP2C9 act 1.1, CYP2C19 act 0.8 and CYP2C9 inh -8.
For CCn1c(=O)cc(SCC(=O)N2CCN(c3ccccn3)CC2)c2ccccc21 the results were CYP2C19 inh 72*, CYP2C9 act 0.5, CYP2C19 act 0.3 and CYP2C9 inh 51*.
O=C(CCc1ccccc1)Nc1ccc2c(c1)OCCO2 was read as CYP2C19 inh 5, sEH inh 22, CYP2C9 act 0.8, CYP2C19 act 1, CYP2C9 inh 20 and sEH activator -22.
For O=C1OCCC1Sc1nc2ccccc2[nH]1 (stereo unspecified) the results were CYP2C19 inh 5, CYP2C9 act 1, CYP2C19 act 0.9 and CYP2C9 inh 1.
CCC(=O)NC(=S)Nc1ccccc1OC was read as CYP2C19 inh 39, sEH inh -6, CYP2C9 act 0.9, CYP2C19 act 0.6, CYP2C9 inh 14 and sEH activator 5.
CC1CCN(C(=O)C2CCC(CNS(=O)(=O)c3cccc4cccnc34)CC2)CC1 (stereo unspecified) was read as CYP2C19 inh -2, sEH inh 14, CYP2C9 act 2.9*, CYP2C19 act 1, CYP2C9 inh -191 and sEH activator -15.
For Cc1cccc(OCc2nnc(NC(=O)Cc3cccs3)s2)c1 the results were sEH inh 6 and sEH activator -2.
For CC1CC(C)CN(CC(=O)N2CCCc3c2c(=O)oc2ccc(OCc4ccccc4)cc32)C1 (stereo unspecified) the results were CYP2C19 inh 75*, sEH inh -9, CYP2C9 act 0.2, CYP2C19 act 0.3, CYP2C9 inh 85* and sEH activator 9.
CCOc1ccccc1NS(=O)(=O)c1ccc(OC)c(OC)c1 was read as sEH inh 5 and sEH activator -6.
Screening CCC1CCCCN1CCNC(=O)CCS(=O)(=O)c1ccc(Br)cc1 (stereo unspecified) returned sEH inh 13 and sEH activator -12.
Screening CC(CNC(=O)C(=O)NC(C)CCc1ccccc1)Cc1ccccc1 (stereo unspecified) returned CYP2C19 inh 8, sEH inh 2, CYP2C9 act 0.9, CYP2C19 act 0.9, CYP2C9 inh 13 and sEH activator 0.
For CC(O)CNc1nc2c(c(=O)n(C)c(=O)n2C)n1Cc1cccc(Br)c1 (stereo unspecified) the results were CYP2C19 inh 44, sEH inh -6, CYP2C9 act 0.4, CYP2C19 act 0.6, CYP2C9 inh 60* and sEH activator 5.
CCCCN1C2CCCC1CC(NC(=O)N(C(C)C)C(C)C)C2 (stereo unspecified) was read as sEH inh 8 and sEH activator -8.
